Laboratory results as given in the supplement of paper PMC9262897, “Low-cost anti-mycobacterial drug discovery using engineered E. coli” (Nature Communications, 2022).
Structures can show the parent of a compound that is named as a salt. ± gives the standard deviation of the averaged measurements.

What follows are compounds tested on E. coli TESEC Mtb Alr (assay: growth (OD600 after 10 h); higher = more growth (less inhibition)). Conditions: arabinose 100000 nM; compound 0.1 mM; raw OD600 reference: median of DMSO wells 0.201, cell-free background 0.041.
Description: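 TESEC Mtb Alr E. coli, or the Alr+ wild-type control, in 384-well plates with Prestwick library compounds at 0.1 mM and 1% DMSO, across arabinose induction levels of 1E3 to 1E7 nM. Growth is read as OD600 after 10 h at 37 °C in triplicate biological replicates.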

SMILES	growth
O=C1c2ccccc2S(=O)(=O)N1CCCCN1CCN(c2ncccn2)CC1 [Ipsapirone]	0.171 ± 0.0059
COc1ccc(-c2cc(=S)ss2)cc1 [Anethole-trithione]	0.18 ± 0.0053
CCCc1nc2c(C)cc(-c3nc4ccccc4n3C)cc2n1Cc1ccc(-c2ccccc2C(=O)O)cc1 [Telmisartan]	0.19 ± 0.016
CSc1ccc2c(c1)N(CCC1CCCCN1C)c1ccccc1S2 (stereo not drawn) [Thioridazine hydrochloride]	0.04037 ± 0.00031
CCOC(=O)c1ccc(N)cc1 [Benzocaine]	0.213 ± 0.011
Cc1cc2c(cc1S(N)(=O)=O)S(=O)(=O)CCC2 [Meticrane]	0.234 ± 0.034
CC(C)COCC(CN(Cc1ccccc1)c1ccccc1)N1CCCC1 (stereo not drawn) [Bepridil hydrochloride]	0.04057 ± 0.00029
NC[C@H]1O[C@H](O[C@H]2[C@H](O[C@@H]3O[C@H](CO)[C@@H](O)[C@H]3O)[C@@H](O)[C@H](N)C[C@@H]2N)[C@H](N)[C@@H](O)[C@@H]1O [Ribostamycin sulfate salt]	0.182 ± 0.025
N=C(N)NS(=O)(=O)c1ccc(N)cc1 [Sulfaguanidine]	0.227 ± 0.027

Same assay, conditions: arabinose 1000000 nM; compound 0.1 mM; raw OD600 reference: median of DMSO wells 0.193, cell-free background 0.041

SMILES	growth
CN1CCc2cccc3c2[C@H]1Cc1ccc(O)c(O)c1-3 [R(-) Apomorphine hydrochloride hemihydrate]	0.0652 ± 0.0022
CN1CCCN(C(c2ccccc2)c2ccc(Cl)cc2)CC1 (stereo not drawn) [Homochlorcyclizine dihydrochloride]	0.0532 ± 0.00092
Cc1ncc(CO)c(CO)c1O [Pyridoxine hydrochloride]	0.174 ± 0.0032
O=C(NCC(O)CO)c1c(I)c(C(=O)NCC(O)CO)c(I)c(N(CCO)C(=O)CO)c1I (stereo not drawn) [Ioversol]	0.192 ± 0.0057
C[C@@H]1[C@H](O)[C@@H](C)/C=C/C=C/C=C/C=C/C=C/C=C/C=C/[C@H](O[C@@H]2O[C@H](C)[C@@H](O)[C@H](N)[C@@H]2O)C[C@@H]2O[C@](O)(C[C@@H](O)C[C@@H](O)[C@H](O)CC[C@@H](O)C[C@@H](O)CC(=O)O[C@H]1C)C[C@H](O)[C@H]2C(=O)O [Amphotericin B]	0.182 ± 0.0098
C=Cc1c(C)c2cc3nc(cc4[nH]c(cc5nc(cc1[nH]2)C(C)=C5CCC(=O)O)c(CCC(=O)OC)c4C)[C@@]1(C)C3=CC=C(C(=O)OC)C1C(=O)OC.C=Cc1c(C)c2cc3nc(cc4[nH]c(cc5nc(cc1[nH]2)C(C)=C5CCC(=O)OC)c(CCC(=O)O)c4C)[C@@]1(C)C3=CC=C(C(=O)OC)C1C(=O)OC (stereo partly drawn) [Verteporfin]	0.179 ± 0.0041
CC(C)C[C@H](NC(=O)[C@@H](O)[C@H](N)Cc1ccccc1)C(=O)O [Ubenimex]	0.185 ± 0.006
CC(COc1ccccc1)N(CCCl)Cc1ccccc1 (stereo not drawn) [Phenoxybenzamine hydrochloride]	0.03927 ± 0.00029
CN(C)CCCOc1nn(Cc2ccccc2)c2ccccc12 [Benzydamine hydrochloride]	0.112 ± 0.0038
CC1CS(=O)(=O)CCN1/N=C/c1ccc([N+](=O)[O-])o1 (stereo not drawn) [Nifurtimox]	0.0414 ± 0.00017
NCC[C@H](O)C(=O)N[C@@H]1C[C@H](N)[C@@H](O[C@H]2O[C@H](CN)[C@@H](O)[C@H](O)[C@H]2O)[C@H](O)[C@H]1O[C@H]1O[C@H](CO)[C@@H](O)[C@H](N)[C@H]1O [Amikacin hydrate]	0.03943 ± 0.00021
Cc1cn([C@H]2C[C@H](N=[N+]=[N-])[C@@H](CO)O2)c(=O)[nH]c1=O [Zidovudine, AZT]	0.0604 ± 0.0022
NC1CCN(c2nc3c(cc2F)c(=O)c(C(=O)O)cn3-c2ccc(F)cc2F)C1 (stereo not drawn) [Tosufloxacin hydrochloride]	0.0452 ± 0.0008
CC[C@H](C)C(=O)O[C@H]1C[C@H](O)C=C2C=C[C@H](C)[C@H](CC[C@@H](O)C[C@@H](O)CC(=O)O)[C@H]21 [Pravastatin]	0.185 ± 0.019
CC(NCCC(c1ccccc1)c1ccccc1)c1ccccc1 (stereo not drawn) [Fendiline hydrochloride]	0.0386 ± 0.00049
CCN1CCCC(OC(=O)C(c2ccccc2)c2ccccc2)C1 (stereo not drawn) [Piperidolate hydrochloride]	0.157 ± 0.0096
COc1ccc(C(=O)NCc2ccc(OCCN(C)C)cc2)cc1OC [Itopride]	0.176 ± 0.0056
CCCCOc1ccc(C(=O)CCN2CCCCC2)cc1 [Dyclonine hydrochloride]	0.143 ± 0.0049
CC(C)C(=O)c1c(C(C)C)nn2ccccc12 [Ibudilast]	0.134 ± 0.0043
CC(O)(P(=O)(O)O)P(=O)(O)O [Etidronic acid, disodium salt]	0.184 ± 0.0041

SMILES	growth
Nc1ccc(O)c(C(=O)O)c1 [Mesalamine]	0.21 ± 0.0038
CC=CC1=C(C(=O)O)N2C(=O)[C@@H](NC(=O)[C@H](N)c3ccc(O)cc3)[C@H]2SC1 [Cefprozil]	0.194 ± 0.021
O=C(OCC(O)CO)c1ccccc1Nc1ccnc2cc(Cl)ccc12 (stereo not drawn) [Glafenine hydrochloride]	0.102 ± 0.0023
CC1Cc2ccccc2N1NC(=O)c1ccc(Cl)c(S(N)(=O)=O)c1 (stereo not drawn) [Indapamide]	0.159 ± 0.0057
CN(C)CCN1C(=O)c2ccccc2N(C)c2ccccc21 [Dibenzepine hydrochloride]	0.167 ± 0.0098
CO[C@@]1(NC(=O)Cc2cccs2)C(=O)N2C(C(=O)O)=C(COC(N)=O)CS[C@@H]21 [Cefoxitin sodium salt]	0.03983 ± 0.00029
CCC1(c2ccccc2)NC(=O)N(C)C1=O (stereo not drawn) [Mephenytoin]	0.204 ± 0.013
CCN(CC)CC#CCOC(=O)C(O)(c1ccccc1)C1CCCCC1 (stereo not drawn) [Oxybutynin chloride]	0.0668 ± 0.00052
COC(=O)[C@H](c1ccccc1Cl)N1CCc2sccc2C1 [Clopidogrel]	0.0439 ± 0.00078
CN(C)CCOc1ccc(/C(=C(/CCCl)c2ccccc2)c2ccccc2)cc1 [Toremifene]	0.04023 ± 0.00025
O=C1c2ccccc2S(=O)(=O)N1CCCCN1CCN(c2ncccn2)CC1 [Ipsapirone]	0.154 ± 0.007
COc1ccc(-c2cc(=S)ss2)cc1 [Anethole-trithione]	0.12 ± 0.026
CCCc1nc2c(C)cc(-c3nc4ccccc4n3C)cc2n1Cc1ccc(-c2ccccc2C(=O)O)cc1 [Telmisartan]	0.228 ± 0.0023
CSc1ccc2c(c1)N(CCC1CCCCN1C)c1ccccc1S2 (stereo not drawn) [Thioridazine hydrochloride]	0.03907 ± 0.00012
CCOC(=O)c1ccc(N)cc1 [Benzocaine]	0.182 ± 0.0029
Cc1cc2c(cc1S(N)(=O)=O)S(=O)(=O)CCC2 [Meticrane]	0.172 ± 0.013
CC(C)COCC(CN(Cc1ccccc1)c1ccccc1)N1CCCC1 (stereo not drawn) [Bepridil hydrochloride]	0.03933 ± 5.8e-05
NC[C@H]1O[C@H](O[C@H]2[C@H](O[C@@H]3O[C@H](CO)[C@@H](O)[C@H]3O)[C@@H](O)[C@H](N)C[C@@H]2N)[C@H](N)[C@@H](O)[C@@H]1O [Ribostamycin sulfate salt]	0.201 ± 0.015
N=C(N)NS(=O)(=O)c1ccc(N)cc1 [Sulfaguanidine]	0.173 ± 0.0041
